Measurements: ChEMBL document CHEMBL4888484, “Replenishing the malaria drug discovery pipeline: Screening and hit evaluation of the MMV Hit Generation Library 1 (HGL1) against asexual blood stage Plasmodium falciparum ,using a nano luciferase reporter read-out” (2022)
Screen size: about 150,000 compounds; about 540 (0.36%) showed an effect of 50% or more. The sample holds strong results, similar compounds and a random draw of the others, so the mix is not that of the screen.

test system: Plasmodium falciparum; assay: Primary screen in NF54 nanoGlo assay, in single point, at 2uM, 72h; a lower Z score goes with more inhibition; assay type: functional, Erythrocyte; conditions: timepoint 72 hour

| SMILES | % Inhibition [%] | Z score |
| --- | --- | --- |
| CNc1snc(C)c1C(=O)N1CCN(Cc2ccc(-c3cccc(F)c3)s2)CC1 | 2 | -0.21 |
| CS(=O)(=O)N1CCC(Nc2ncnc3cc(Cl)ccc23)CC1 | 18 | -2.07 |
| COc1ccc(C(=O)c2ccccc2C(=O)Nc2cn[nH]c2)cc1 | -8 | 1.57 |
| O=C(Nc1cc(C(F)(F)F)ccc1N1CCOCC1)c1nn(-c2ccccc2)c(=O)c2ccccc12 | -15 | 2.63 |
| CCn1cc(CN2CCN3C(=O)N(c4ccccc4)C(=O)[C@@H]3C2)cn1 | -2 | 0.24 |
| COCCCCC(=O)N1CCC[C@H](N)[C@@H]1c1ccccc1OC | 4 | -0.43 |
| O=C(NC1CC1C1CCCCC1)N1CCCN(C2CCOCC2)CC1 (stereo not given) | -16 | 1.42 |
| COc1cc(C(=O)Nc2[nH]c(=O)ncc2F)ccc1Cl | 76 | -11.96 |
| CC(C)C(=O)NCCN(C)Cc1ccc(C#N)cc1Br | -19 | 2.19 |
| Cc1cnn(C2CN(CC(=O)N3CC(=O)Nc4ccccc43)C2)c1 | -10 | 1.59 |
| CCNc1nc(C)cc(Nc2ccc(NC(=O)c3cc(C)ccc3C)cc2)n1 | 97 | -9.09 |
| Nc1ccc(-c2ccc(NC3CCCC3)nn2)cn1 | -16 | 1.48 |
| CCn1c(=O)sc2cc(NC(=O)c3ccc(C)cc3)ccc21 | 5 | -0.91 |
| CCCc1nc(CN2CCc3ccc(F)cc3C2)no1 | -4 | 0.53 |
| CCc1c(C)nn2c(c1C)c(-c1ccccc1)[n+]1c(C)c(CC)c(C)nc21 | 53 | -10.21 |
| FC(F)(F)c1ccnc(Nc2ccc3c(c2)OCO3)n1 | -4 | 0.56 |
| CN1C(=O)C2(CCN(C(=O)CN3C(=O)OC(C)(C)C3=O)CC2)c2ccccc21 | -7 | 0.88 |
| Cc1ccc(-c2cn[nH]c2[C@H]2CCCN(C(=O)c3[nH]cnc3C)C2)cc1 | -5 | 0.87 |
| Cn1c(=O)c2c(-c3ccc(Cl)cc3)n(-c3cccc4cccc(N)c34)cc2n(C)c1=O | 96 | -11.21 |
| C[C@@H](CNc1nc(-c2ccccc2)nc2nc(-c3ccc(Cl)cc3)oc12)N1CCOCC1 | -17 | 2.25 |
| COC1CCC(CCNCc2ccccc2)CC1 (stereo not given) | -15 | 2.25 |
| CNC(=O)[C@@H]1CCCN1C(=O)CNC(=O)c1cccc2c1OCC2 | -5 | 0.71 |

| SMILES | % Inhibition [%] | Z score |
| --- | --- | --- |
| CC[C@H](C)N1CC(=O)N(c2ccns2)C1=O | -14 | 2.59 |
| Cc1noc(CNC(=O)c2ccc3[nH]c(=O)[nH]c3c2)n1 | -7 | 1.3 |
| COc1ccc(NC(=O)CN2C(=O)[C@H]3CCCC3=Nc3ccccc32)cc1 | 1 | -0.17 |
| Cc1cccc(Cl)c1C(=O)NC(C1CCNCC1)[C@H]1C[C@H](O)C1 (stereo not given in full) | -9 | 1.88 |
| CC(C)(C)c1cc(NC(=O)CCCc2ccccc2)n([C@H]2CCS(=O)(=O)C2)n1 | -2 | 0.38 |
| COCCCn1c(NS(=O)(=O)c2ccc3ccccc3c2)c(S(=O)(=O)c2ccc(C)cc2)c2nc3ccccc3nc21 | 57 | -8.33 |
| CC(C)c1ccc(-c2nc(CN3CCCCC3)cc(CN3CCCCC3)c2O)cc1 | 96 | -15.06 |
| COc1ccc2c(c1)[n+](CC(=O)c1ccc(-c3ccc(Br)cc3)cc1)c(CO)n2C | 70 | -5.57 |
| O=S(=O)(Cc1ccc(OC(F)(F)F)cc1)Nc1cccnc1-n1cccn1 | 2 | -0.39 |
| O=S(=O)(c1ccc(Cl)s1)N1CCc2nc(-c3ccc(Cl)cc3)ncc2C1 | -11 | 1.78 |
| NC1CCOC(C2CCCCN2S(=O)(=O)c2ccc(C(F)(F)F)s2)C1 (stereo not given) | 4 | -0.63 |
| FC(F)(F)c1ccc(-c2nc(Cn3ccnn3)co2)cc1 | 89 | -0.03 |
| COCC(=O)N[C@H]1CO[C@H]2[C@@H]1OC[C@@H]2Nc1nccc(-c2ccc(OC)cc2)n1 | -5 | 0.87 |
| Cc1cc2c(NC(=O)N(Cc3ccsc3)CC(C)C)cccc2nn1 | -6 | 1.12 |
| CC1CN(C(=O)CN(C)c2cnccn2)CC(C)O1 (stereo not given) | -5 | 0.83 |
| C[C@@H](NCCCn1ccnc1)c1ccc(Cl)cc1 | -4 | 0.5 |
| O=C(CCN(CCc1ccccc1)c1nc(C2CC2)nc2ccccc12)Nc1ccccc1 | 0 | -0.06 |
| Cc1cnc([C@H](C)N2CCC(S(=O)(=O)N3CCCC3)CC2)o1 | -14 | 2.67 |
| CC(C)CC[C@@H](CCNCCN(C)C)c1ccc(Cl)cc1 | 90 | -10.16 |
| Cc1c(C(=O)[C@H](C#N)c2nnc(N3CCOCC3)n2-c2ccccc2)nnn1-c1ccc(F)cc1 | -7 | 1.18 |
| Cc1nc(N)nc(C(F)(F)F)c1Br | -1 | 0.16 |
| CC(NCC(O)COc1ccc2c(c1)OCO2)c1ccccc1 (stereo not given) | -9 | 1.69 |

| SMILES | % Inhibition [%] | Z score |
| --- | --- | --- |
| CC(C)N1CC[C@H](NCCc2ccccc2)C1 | -6 | 0.77 |
| COc1ccc(F)cc1S(=O)(=O)N1CC2(C[C@H](CC(=O)NCC3CC3)CO2)C1 | -2 | 0.34 |
| Cc1cc(C)c(-c2ccc(C(=O)N(C)CCn3ccnc3C)cc2)cc1C | -5 | 0.69 |
| O=C(Nc1cnc2c(c1)COCC2)c1cccc(OC(F)F)c1 | -1 | 0.19 |
| CCc1cccc(NC(=O)Cc2nc(-c3cccnc3)n[nH]2)c1 | -13 | 2.1 |
| O=C1c2ccccc2C(c2ccc(NC(=O)c3cccc4ccccc34)cc2)(c2ccc(NC(=O)c3cccc4ccccc34)cc2)c2ccccc21 | 95 | -13.49 |
| O=C(NC1CCc2[nH]cnc2C1)N[C@@H]1CCCc2ccccc21 (stereo not given in full) | 4 | -0.51 |
| C[C@H]1CCC[C@@H](NCCc2ccccc2)CCC/C=C/c2cc(O)cc(O)c2C(=O)O1 | 73 | -6.47 |
| CC(C)c1nc(C(=O)N[C@@H](C)C(N)=O)cs1 | -9 | 1.83 |
| COc1cc(CNCCN2CCOCC2)ccc1OCc1cccc(C)c1 | 42 | -5.6 |
| O=C(O)c1cccc(CN2CCc3nc(C4CC4)ncc3C2)c1 | -13 | 1.45 |
| O=C1c2ccc(O)cc2C(=O)N1c1ccc(N(c2ccccc2)c2ccc(N3C(=O)c4ccc(O)cc4C3=O)cc2)cc1 | 8 | -1.03 |
| Cc1cc(NCc2c(C)noc2C)nc(C2CC2)n1 | -7 | 1.22 |
| COc1cccc(Cl)c1CN[C@H]1CCCc2occc21 | -24 | 2.8 |
| CN1CCC[C@@H]1CCNC1CCN(c2ccc3c(c2)CCC3)CC1 | 21 | -2.96 |
| Cc1cc(CN(C)c2ccnc3cc(Br)cnc23)no1 | 12 | -0.99 |
| O=S(=O)(NC1CCc2ccc(Cl)cc21)[C@H]1COC[C@@H]1O (stereo not given in full) | -11 | 1.47 |
| Cc1cc(C)cc(N(CCC#N)C(=O)CN2CCC[C@H]2c2ccc3c(c2)OCCCO3)c1 | -2 | 0.18 |
| c1cnc(NCc2cnc(N3CCCC3)s2)cn1 | -3 | 0.38 |
| Cc1nc(N2CCCC2)nc(C)c1NC(=O)c1cccc(F)c1 | -5 | 0.84 |
| CCOc1ccc(C2c3[nH]c4ccccc4c3C[C@H]3C(=O)N(C4CCN(Cc5ccccc5)CC4)CC(=O)N23)cc1OC (stereo not given in full) | 79 | -7.03 |
| Cc1noc2ncnc(N3CCCC3CC(O)c3cnn(C)c3)c12 (stereo not given) | 4 | -0.69 |

| SMILES | % Inhibition [%] | Z score |
| --- | --- | --- |
| CN(C)Cc1ccc(NC(=O)c2cc(F)cc3c(=O)c4cc(F)ccc4[nH]c23)cc1 | 77 | -11.59 |
| CN(C)c1ccc([C@@H](CNC(=O)c2cccc(F)c2)c2c[nH]c3ccccc23)cc1 | 2 | -0.26 |
| CC(C)c1ccc2ncnc(N[C@H]3CCc4[nH]cnc4C3)c2c1 | 96 | -17.94 |
| CC(C)(Oc1ccc(Cl)cc1)C(=O)Nc1c2c(nn1C(C)(C)C)CS(=O)(=O)C2 | -14 | 2.68 |
| O=C(NCC1(c2ccccc2Cl)CCOCC1)N1CCOCC1 | -4 | 0.54 |
| O=C1N(CC2CCCCC2)CCC[C@@]1(O)CN1CCOCC1 | -7 | 1.35 |
| Cc1ccc(NC(=O)N2CC[C@H](N3CCN(C)CC3)[C@H](CCC(=O)O)C2)c(C)c1 | 16 | -2.12 |
| C#CCNC(=O)c1ccc(N[C@@H](C)COC)nc1 | -9 | 1.46 |
| O=C(Nc1nc2cccc(Cl)c2o1)c1cccc(F)c1 | 89 | -8.47 |
| CCCN(C(=O)Nc1cc(Cl)ccc1OC)c1nc(-c2ccc(C3CCCCC3)cc2)cs1 | -14 | 2.04 |
| Cc1nn(-c2cnc(N)cn2)c(C)c1Cc1ccccc1 | -7 | 0.91 |
| CCNCc1cccc(Cl)c1Cl | 4 | -0.5 |
| Cc1cc(N2CCC[C@H](CNC(=O)CN3CCOCC3)C2)nc2cc(F)ccc12 | -15 | 1.9 |
| O=C(c1ccc(-c2noc(C(F)(F)F)n2)cc1)N1CCC1 | 29 | -3.23 |
| COCCN(Cc1cc2ccc(Cl)cc2nc1N1CCC[C@H](CO)C1)C(=O)c1sccc1C | 2 | -0.41 |
| CC1(N2CCOCC2)CCN(c2ncc(C(F)(F)F)s2)CC1 | -5 | 0.84 |
| CN1CC[C@H](N(C)C(=O)c2ccc(-c3ccc4c(=O)[nH]ccc4c3)cc2)C1 | -4 | 0.47 |
| Oc1ccccc1CNc1cccc2cccnc12 | 96 | -8.95 |
| C[C@H](Nc1nc(N(C)C)nc2ccccc12)c1ccccc1 | -5 | 0.67 |
